# Assay outcomes: PubChem, several laboratories
# Compounds with a hit are over-represented: about 3% of the library has one in this group of screens.
# sdo1 growth: growth rescue of sdo1-depleted yeast, primary screen, S. cerevisiae, bone marrow failure model; S. cerevisiae sdo1-depleted JHY4D growth rescue, OD600 30 h; stronger effect = higher value; pdr5 snq2 efflux-pump mutant strain; z-score at 10 µM; 0.21% of 140,000 active; AID 817, 2007;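 active = z-score above 3 at both the 24 hr and the 30 hr optical density reads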;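 note: z-score against mean and SD of all compound wells on the same plate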
# Measles CPE: compounds protecting cells from measles virus cytopathic effect, primary screen, measles RdRp inhibitor project, single point, MLSMR library, absorbance; protection (pct of control), % at 4 µM; 1.5% of 140,000 active; Measles virus-infected cells, CPE protection; AID 841, 2007; in the data active = protection mostly above about 24%, no sharp cut-off; inactive = mostly below about 26%
# ROMK mod: ROMK potassium channel modulators, primary screen, cell-based, thallium flux, MLSMR library | AID 1918, 2009 | 2% of 130,000 active | B-score at 10 µM | Tet-inducible ROMK, thallium flux fluorescence; actives lie on both sides | ATP-sensitive inward rectifier potassium channel 1 (Homo sapiens), P48048;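 active = signal ratio slope over the read window, or its plate-corrected B-score, at least 3 SD from the plate mean, either direction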;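 note: B-score of the F/F0 ratio slope over 7 to 12 s after thallium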
# Target sequence (P48048 whole entry, looked up): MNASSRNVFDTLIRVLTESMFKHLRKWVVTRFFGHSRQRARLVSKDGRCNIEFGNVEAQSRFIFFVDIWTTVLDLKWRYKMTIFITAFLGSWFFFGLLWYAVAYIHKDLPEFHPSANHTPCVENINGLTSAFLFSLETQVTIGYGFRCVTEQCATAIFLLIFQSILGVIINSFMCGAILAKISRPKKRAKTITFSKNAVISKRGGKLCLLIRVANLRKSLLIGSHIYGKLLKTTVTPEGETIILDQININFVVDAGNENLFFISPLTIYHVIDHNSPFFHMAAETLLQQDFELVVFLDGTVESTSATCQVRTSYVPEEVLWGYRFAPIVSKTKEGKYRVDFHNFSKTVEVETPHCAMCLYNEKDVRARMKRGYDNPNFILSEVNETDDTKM
# INS promoter inh: inhibitors of insulin promoter-driven GFP, primary screen, imaging, TRM-6 cells (human fetal islet line), eGFP reporter, cell count; 0.9% of 130,000 active; inhibition, % at 2 µM; reporter expression induced with tamoxifen;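 active = inhibition above the mean plus 3 SD, with well images judged a real hit on visual review, cut at about 60% in these data, passing the limit was not always enough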
# Starred values were filed as active, the others as inactive; . = no result given; + = active, no number.
SMILES,sdo1 growth,Measles CPE,ROMK mod,INS promoter inh
COC(=O)c1c(-c2ccc(OC)c(OC)c2)csc1N,0.93,3,.,80*
Cc1nnc(SCC(=O)c2ccc(Br)cc2)s1,.,.,0.13,79*
CC(=O)Nc1ccc(NC(=O)c2ccc(CSc3ccccc3)o2)cc1,.,.,-0.51,82*
COc1ccc(N2CCN(C(=O)CC34CC5CC(CC(C5)C3)C4)CC2)c([N+](=O)[O-])c1,-1,4,-1.7,23
CC1CCCCN1C(=O)CCS(=O)(=O)c1cccc2nonc12 (configuration not stated),.,.,0.23,-33
COc1cc2c(cc1OC)/C(=C/c1ccc(Br)cc1)C(=O)OC2,-1.1,26,-0.16,71*
CCC(C(=O)Nc1ccc(C)cc1)c1ccccc1 (configuration not stated),.,.,-0.012,-45
CC(C)(C)c1ccc(N/N=C(\C#N)S(=O)(=O)C(C)(C)C)cc1,.,.,-1.6,-27
CC1CC(C)CN(C(=O)C2CCCN(S(=O)(=O)c3cccc4nonc34)C2)C1 (configuration not stated),-0.65,53*,-0.18,0
COc1cc(/C=N/OCC(=O)NC2CCCCC2)ccc1OCc1ccccc1,-1.7,86*,-0.022,-25
Cc1cc(S(=O)(=O)N2CCCC2)ccc1OCC(=O)N1CCOCC1,0.59,2,1.3,78*
CC(=O)Nc1ccc(S(=O)(=O)N2CCCCC2c2cccnc2)cc1 (configuration not stated),-0.3,29*,0.39,.
COc1ccc(N2CCN(c3ncccn3)CC2)cc1,0.67,28*,-0.53,8
COc1cc(/C=N\NC(=O)c2c(C)nc3cc(C)ccn23)ccc1O,.,.,-0.13,17
Cc1cc(Br)ccc1OCCCCN1CCC(C)CC1,-1.2,8,-1.2,-25
O=C(/C=C/c1ccccc1Cl)c1ccccc(=O)c1O,-1.1,10,-4.2*,-142
CC(C)CNC(=O)CC(=O)N/N=C/c1cccs1,0.2,25*,0.51,-93
COc1ccc(CNC(=O)c2ccc(Br)o2)cc1,-0.07,5,0.1,43
COC(=O)c1cccc(NC(=S)NC(C)C)c1,.,.,1.1,.
COCCOC(=O)C1=C(C)NC(=O)NC1c1cn(-c2ccccc2)nc1-c1cccs1 (configuration not stated),1.2,0,0.0072,14
C/C(=N\NC(=O)c1c(Cl)c(C)nn1C)c1cccc(NC(=O)COc2ccccc2)c1,-2.1,12,4.1*,.
Cc1cc(/C(N)=N/OC(=O)Nc2ccc(Cl)cc2)no1,.,.,-1,.
CC(NC(=O)C1CCC(CNS(=O)(=O)c2ccccc2)CC1)c1ccc2c(c1)OCCO2 (configuration not stated),.,.,0.93,-27
Cc1c(Cl)cccc1NC(=O)C(=O)NNC(=O)c1ccccc1F,.,.,10*,.
CC(C)c1nc(-c2ccccc2)c(-c2ccccc2)[nH]1,-0.21,10,-0.19,87*
SMILES,sdo1 growth,Measles CPE,ROMK mod,INS promoter inh
O=c1[nH]c(=O)n(CCO)c2nnn(Cc3ccccc3)c12,2,30*,0.92,.
Oc1c(/C=N/Nc2cccc3cccnc23)ccc2ccccc12,-0.81,8,0.28,73*
Cc1cc(C)c(NC(=O)C2CCCN2CCOC(=O)c2ccccc2)c(C)c1 (configuration not stated),-0.94,6,.,33
COc1ccc2nc(C)c3cc(C)oc3c2c1,0.05,4,-0.84,90*
O=C(CN1C(=O)CSc2cc(S(=O)(=O)N3CCCCCC3)ccc21)NCCc1ccccc1,-0.08,4,-5.5*,-61
N#C/C(=C/c1ccc(Sc2nc3ccccc3[nH]2)o1)c1cccc(F)c1,-1.3,16,-0.6,72*
Cc1ccc(C2=NNC3(CCOC(C)(C)C3)S2)cc1 (configuration not stated),.,.,2.5*,.
CCS(=O)(=O)c1ccc2oc(SCC(=O)NC3CCCC(C)C3C)nc2c1 (configuration not stated),0.4,19*,0.047,-93
COc1ccc(NC(=O)c2csc(Cc3ccccc3)n2)cc1,-0.55,13,0.33,.
C=CCSc1nc(C)c2cc(C)cc(C)c2n1,-0.94,3,0.17,14
Cc1cc2ccccc2c(=O)[nH]1,1.6,26,.,25
CCNc1nnc(-c2ccc(C)cc2)o1,-0.43,39*,.,0
Cc1ccc(S(=O)(=O)NCCN2CCOCC2)c(C)c1C,.,.,0.61,.
Cc1nc2nc3c(c(=O)n2[nH]1)CCCC3,2.4,29*,-0.0088,.
CCOC(=O)c1sc2nc3c(cc2c1N)COC(C)(C)C3,-1.3,6,0.034,81*
Cc1cccc(NC(=S)NC(=O)c2ccc(Br)o2)c1C,.,.,0.12,.
CCOc1ccc(-c2cc(C(=O)OC)[nH]n2)cc1,.,.,-0.002,0
Cc1cccc(-c2noc(CCCC(=O)Nc3cccnc3)n2)c1,0.42,+,.,.
Cc1cccc(-c2noc(CCCC(=O)Nc3ccc(C(N)=O)cc3)n2)c1,-0.59,21,-0.55,34
O=C(Nc1ccc(Cl)c(Cl)c1)N1CCC(N2CCCCC2)CC1,0.8,61*,-1.2,-21
Cn1cccc1C(C(=O)NC1CCCCC1)N(C(=O)Cc1cccs1)C1CC1 (configuration not stated),0.05,7,0.014,.
O=C(COC(=O)c1ccc(NS(=O)(=O)c2ccc3c(c2)OCCO3)cc1)NC1CC1,0.4,3,1.6,92*
O=c1[nH]c(NC2CCCCC2)c([N+](=O)[O-])c(=O)[nH]1,1.1,28*,1,-17
COc1ccccc1NC(=O)CCC(=O)O,0.05,71*,0.51,0
Cc1ccc2c(c1)N(C(C)C(=O)NCc1cccs1)C(=O)CO2 (configuration not stated),.,.,0.25,.
SMILES,sdo1 growth,Measles CPE,ROMK mod,INS promoter inh
Cc1ccc(S(=O)(=O)N(C)C)cc1NC(=O)CCNC(=O)c1ccccc1Cl,0.86,54*,.,.
CCS(=O)(=O)NCCc1csc(-c2cccnc2)n1,0.24,20,.,.
O=C(c1ccc(Br)s1)N1CCCC1,-0.14,9,0.017,70*
COc1ccc(C(=O)NC(=O)COC(=O)C2COc3ccccc3O2)cc1 (configuration not stated),0.58,1,-0.024,-3
O=[N+]([O-])c1cccc(-c2nc3ccc([N+](=O)[O-])cc3[nH]2)c1,.,.,-2.8,92*
O=C(c1ccccc1)N1CCc2ccccc21,0.11,2,.,0
O=C(Nc1nnc(SCC(=O)N2CCCCC2)s1)C1CCCCC1,0.03,6,.,73*
COc1ccc(CCNc2cc(N3CCN(C(=O)c4ccc(C)cc4)CC3)ccc2[N+](=O)[O-])cc1OC,-0.47,8,-0.49,44
CC1=Nc2ccccc2N=C(NC(=O)CSC(=S)N2CCCCC2)C1c1ccccc1 (configuration not stated),.,.,-0.73,.
Cc1nc(SCC(=O)N2CC(C)OC(C)C2)nc(C)c1C (configuration not stated),1.4,26*,.,-16
